A selection: hits, their analogues and other compounds. The true share with any hit is near 2.3%.
Akt phos inh – HTS Assay for Inhibitors of Akt Phophorylation: Primary Screen | Neuro2A IGF-stimulated pAkt S473 HTRF, 20 min; stronger effect = lower value | activity change, % for hits at 50 µM | 360,000 tested, 0.32% active; in the data active means activity change below about -80%; inconclusive means mostly about -51% to -80%
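Neuro2A cells (4,500/well, DMEM with 0.5% FBS) were treated with compound at a single 50 µM final concentration, stimulated with 6 nM IGF for 20 min at 37 °C, and lysed. Phospho-Akt Ser473 was read by HTRF as 665/615 ratio ×10^4.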
Abeta yeast res – qHTS for compounds that reverse cellular toxicity of Amyloid beta (A-beta) peptide in yeast: Primary Screen | Potency, µM (doses to about 46.1 µM), actives largely listed as activators | AID 1347071, 2019 | yeast expressing A-beta42, growth rescue, OD600, 48 h; response scale: 0% DMSO, 100% iron-clioquinol control | 410,000 tested, 0.063% active; further: nearly all actives have a fitted effect of over 55% in size
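Yeast growth medium received pinned compounds, then yeast cells expressing toxic A-beta were added; plates incubated at 30 C for 48 hr. Growth read as absorbance at 600 nm, normalized to DMSO and equimolar FeCl3 plus clioquinol controls.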
FUS yeast rescue – qHTS for Suppressors of FUS Proteinopathy: Primary screen using FUS-linked yeast assay. Potency, µM (top dose mostly 76.6 µM), actives largely listed as activators. S. cerevisiae FUS-expressing, growth rescue, OD600, 24 h. 390,000 tested, 0.24% active; further: nearly all actives have a fitted effect of over 55% in size
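Restored growth of FUS-toxic S. cerevisiae, read as 600 nm absorbance after 24 h at 30C in galactose medium (starting OD 0.005). Controls CP55940 and DMSO.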
TDP43 rescue – qHTS of TDP-43 Inhibitors | 410,000 tested, 1.8% active | AID 652104, 2013 | TDP-43 expressing yeast growth rescue, BacTiter-Glo, 24 h | Potency, µM (top dose mostly 46.1 µM), actives largely listed as activators; further: nearly all actives have a fitted effect of over 50% in size
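In this qHTS, compounds that restore growth of yeast expressing TDP-43 appear as activators. Cells (OD600=0.02, galactose medium, raffinose-pregrown) are incubated with compound 24 hr at 30 deg C and growth is quantified by BacTiter-Glo.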
aSyn rescue – qHTS of alpha-syn Inhibitors; 370,000 tested, 0.14% active; Yeast expressing alpha-synuclein, growth rescue, BacTiter-Glo, 24 h; Potency, µM (top dose mostly 46.1 µM), most hits filed as activators; AID 652106, 2013; further: nearly all actives have a fitted effect of over 65% in size
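Galactose-induced alpha-syn yeast (OD600=0.02, raffinose-pregrown) + pinned cpd, 24 hr, 30 deg C; growth by BacTiter-Glo luminescence. Growth restoration scores as activation.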
A number is an active result; n = inactive; u = inconclusive; x = no result given; ! = a repeat was not active; [ ] = dose if it differs, or a comment. Unless noted, the call rests on the fitted dose curve; in most records, active means well fitted curve in the direction sought with a large enough effect; inconclusive means small, poorly fitted or top-dose-only effect, or another doubt; inactive means no such curve, though single readings can be large; an effect the other way counts as inactive or inconclusive.

SMILES	Akt phos inh	Abeta yeast res	FUS yeast rescue	TDP43 rescue	aSyn rescue
Cc1ccc(-n2c(SCC(=O)Nc3ccc(S(=O)(=O)Nc4cc(C)nc(C)n4)cc3)nnc2-c2ccncc2)cc1	x	x	n	x	x
CCc1ccccc1NC(=O)CC(O)(C(=O)OC)C(F)(F)F (centres undefined)	n	n	n	n	n
CC1(C)Cc2c(sc3nnn(Cc4ccc(Cl)cc4)c(=O)c23)CO1	n	n	x	12.6µM	n
S=C(NCCc1ccccc1)NCCc1ccccc1	n	n	x	n	n
O=C(NCCc1nc2ccccc2n1CCCOc1ccc2ccccc2c1)C1CCCCC1	x	x	x	x	n
Cc1ccc(C(=O)Nc2c(C)nc3ccccn3c2=O)cc1C	x	n	n	n	x
O=C(Nc1cc(C(F)(F)F)ccc1N1CCCC1)c1ccc2c(c1)OCO2	n	n	n	17.8µM	n
COc1ccc(N(CC(=O)Nc2cccc(N(C)S(C)(=O)=O)c2)S(=O)(=O)c2ccc(F)cc2)cc1	n	n	u	n	n
CC[C@@H]1Cc2[nH][nH]c(=O)c2[C@@H](c2ccc(Cl)cc2)O1	n	n	n	16µM	n
C#CCOCCOCCOCCNc1nc(N2CCN(C(=O)CCCCCCCCCCNC(=O)[C@H](CCCCN)n3cc(C[C@@H](C)CC)nn3)CC2)nc(N2CCN(C(=O)CCCCCCCCCCNC(=O)[C@H](CCCN=C(N)N)n3cc(C[C@@H](C)CC)nn3)CC2)n1	n	n	10µM	n	n
COc1ccc2nc(NC(=O)Cn3cnc4c(=O)n(C)c(=O)n(C)c43)sc2c1	n	n	n	n	n
CCN1CCN(CCNC(=O)c2ccc3c(c2)N(Cc2cccc(Cl)c2)C(=O)c2ccccc2S3=O)CC1 (centres undefined)	n	n	n	n	n
CCOCCCNC(=S)N1CCN(c2nc(-c3ccc(F)cc3)cs2)CC1	n	u	n	25.1µM	n
CCOC(=O)CSc1nc2sc3c(c2c(=O)n1Cc1ccccc1)CC(C)CC3 (centres undefined)	x	n	n	n	x
COc1cccc(Cn2c(CNC(=O)CCc3ccccc3)nc3cccnc32)c1	x	n	n	n	x
Cc1nc2ccccc2n1C(=O)c1ccccc1[N+](=O)[O-]	n	n	x	20µM	n
Cc1cccc(NS(=O)(=O)c2ccc3c(c2)OCC(C(=O)N2CCCC2)O3)c1C (centres undefined)	x	n	n	n	x
CCOc1ccc2nc(N3CCCC(C(=O)Nc4cccc(Cl)c4C)C3)sc2c1 (centres undefined)	x	n	n	n	x
O=C(c1ccc(Br)o1)N1CCN(c2ccc(F)cc2)CC1	n	n	n	12.6µM	n
Cc1oc(-c2cccc(Br)c2)nc1Cn1c(SCc2cccc(F)c2)nc2cccnc21	x	u	n	28.2µM	x
CCCCn1c(CCC)nc([N+](=O)[O-])c1Sc1ccc(Cl)cn1	-114%	n	n	u	n
CC(C)(C)c1ccc(C(=O)NCC(c2cccs2)S(=O)(=O)c2cccs2)cc1 (centres undefined)	x	n	u	n[9.22 µM]	x
c1cnc(SCCOc2ccc3c(c2)CCC3)nc1	-117%	n	n	u	n
COc1cc2oc3ccc(C#Cc4ccccn4)cc3c(=O)c2cc1OC	n	n	n	n	13µM
CC(C)(C)OC(=O)N1CCC(c2nnc(SCc3ccccc3)o2)CC1	x	n	n	n	n
SMILES	Akt phos inh	Abeta yeast res	FUS yeast rescue	TDP43 rescue	aSyn rescue
CCc1nnc(NC(=O)c2ccc(S(=O)(=O)N(CC(C)C)CC(C)C)cc2)o1	n	n	n	u	22.4µM
CCn1c(SCC(=O)NC2CCCCC2)nnc1-c1cccs1	-98.1%	n	n	n	n
Cc1ccc(Cn2c(CNC(=O)Cc3cccc([N+](=O)[O-])c3)nc3cccnc32)cc1	x	n	n	n	x
O=C(O)c1ccccc1NC(=O)N1c2ccccc2Sc2ccccc21	x	n	n	20µM	x
Cc1cc(Nc2cc(Cl)ccc2C)n2nc(Cc3ccccc3)nc2n1	x	n	n	35.5µM	x
COc1ccccc1-c1csc(C(O)c2ccc(F)cc2)n1 (centres undefined)	n	n	n	u	n
COc1ccc(S(=O)(=O)Nc2cccc(-c3ccc(N4CCC(C)CC4)nn3)c2)cc1OC	x	n	n	n	x
Cc1ccc(SCC(=O)NC(=O)c2ccccc2Br)c(C)c1	n	n	x	12.6µM	n
COc1ccc(NC(=O)c2ccc(-c3ccccc3C(F)(F)F)o2)cc1	n	n	n	13µM	n
COc1cc(CN(C)c2ncnc3sccc23)ccc1OC(F)F	n	n	n	17.8µM	n
COc1cccc(C(=O)Nc2ccc(-n3nncc3-c3ccccc3)cc2)c1	x	n	u	35.5µM	x
Cc1ccc(C(=O)OC(C)C(=O)Nc2ccc(Cl)cn2)s1 (centres undefined)	n	n	n	14.1µM	n
O=C(Nc1nnc(-c2ccc3c(c2)CCCC3)o1)c1c(F)cccc1F	n	n	n	n	n
COc1ccc(CNc2cc(-c3ccc(OC)cc3)nc3nncn23)cc1	x	n	n	14µM	x
Cc1cc(C)cc(NC2=CC(c3cccc(F)c3)N(c3cc(C)cc(C)c3)C2=O)c1 (centres undefined)	x	n	n	n	x
CCOc1ccc(-n2c(C)cc(C(=O)CCl)c2C)cc1	n	n	n	8.9µM	n
Cc1ccc(C)c(-c2ccc(=O)n(Cc3ccc(F)cc3Cl)n2)c1	n	n	u	22.4µM!	u
C=C(C)CSc1nnc(-c2cc(-c3ccccc3)n[nH]2)n1N	x	x	n	x	x
O=C(CSc1ncnc2ccccc12)NCC(=O)c1ccccc1	n	u	n	13µM	n
CCOC(=O)C(=O)Nc1nc(-c2ccccc2)c(-c2ccccc2)o1	n	u	x	n	u
Cc1ccc(C2=NN(C(=O)CCl)C(c3cccs3)C2)o1 (centres undefined)	n	n	n	20µM	n
Clc1cccc(CON/C=N/c2ncnc3sccc23)c1	x	n	n	3.55µM	n
O=C1c2ccccc2C(=O)N1CNc1ccccc1	-123.3%	n	n	n	n
O=C(Cn1c(=O)n2nc(-c3cccc(F)c3)nc2c2ccccc21)N1CCN(c2ccccc2F)CC1	x	n	n	n	x
COc1ccc(C(=O)NCCc2sc(-c3ccc(F)cc3)nc2C)cc1OC	x	n	n	n	x

Screening results: PubChem BioAssay, National Center for Advancing Translational Sciences (NCATS)
